Results filed as inconclusive are left out. Activity calls are given as the source filed them. Calls follow the shape of the dose curve; as a rule, active = well fitted curve in the direction sought with a large enough effect; inconclusive = small, poorly fitted or top-dose-only effect, or another doubt; inactive = no such curve, though single readings can be large; an effect the other way counts as inactive or inconclusive.
Legend:
CRL-7250 = normal cell line; experiment: Cytotoxic Profiling of Annotated Libraries Using Quantitative High-Throughput Screening (AID 1296008); conditions: Five cell lines viability, CellTiter-Glo ATP luminescence, 48-72 h; max response: active compounds read low; also: nearly all actives have a fitted effect of over 60% in size; as to max response: % is scaled to controls: 0 for no effect and ±100 for the full control effect
In short: (§1)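 Cytotoxicity was measured as CellTiter-Glo ATP luminescence, read after 10 min at room temperature. Compound treatment of the cells lasted 48 or 72 hr at 37 degrees Celsius in a qHTS format.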

HEK293 = experiment: as above; conditions: Five cell lines viability, CellTiter-Glo ATP luminescence, 48-72 h; max response: active compounds read low
In short: as §1

HaCat = experiment: as above; conditions: Five cell lines viability, CellTiter-Glo ATP luminescence, 48-72 h; max response: active compounds read low
In short: as §1

KB-3-1 = experiment: as above; conditions: Five cell lines viability, CellTiter-Glo ATP luminescence, 48-72 h; max response: active compounds read low
In short: as §1

NIH3T3 [1] = experiment: as above; conditions: Five cell lines viability, CellTiter-Glo ATP luminescence, 48-72 h; max response: active compounds read low
In short: as §1

HEK293T = experiment: qHTS assay to identify novel small-molecules to repurpose for Merkel cell carcinoma treatment (AID 1296009); conditions: MCC and control cell lines, CellTiter-Glo viability, 72 h; series mostly up to 44.8 µM; also: nearly all actives have a fitted effect of over 60% in size
In short: (§2)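 72 hr, 37 degree celsius; NPC 8-pt / MIPE 11-pt dose response; compound pinned in DMSO; CellTiter-Glo, 10 min RT, luminescence; normalized to no-cell and DMSO controls.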

NIH3T3 [2] = experiment: as above; conditions: MCC and control cell lines, CellTiter-Glo viability, 72 h; at 44.8 µM (top of the series) unless noted
In short: as §2

C33A = experiment: Primary qHTS to identify gynecologic anti-cancer compounds using libraries of approved drugs and bioactive compounds (AID 1345084); conditions: Gynecologic cancer cell panel viability, ATPlite luminescence, 48 h; series mostly up to 57.5 µM; also: % is scaled to controls: 0 for no effect and ±100 for the full control effect; nearly all actives have a fitted effect of over 55% in size
In short: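 In this quantitative HTS, cell killing is estimated from loss of ATP-dependent luciferase light. Cells see five compound concentrations over a 48 h exposure.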

C=C(C)[C@@H]1CC[C@](C)(O)[C@@H](OC(=O)c2ccccc2)C1
inactive: outcome (CRL-7250) | outcome (HEK293) | max response (HaCat) -0.346% | max response (KB-3-1) 2.9% | outcome (NIH3T3 [1]) | Potency (HEK293T) | outcome (NIH3T3 [2]) | Potency (C33A)

CC(C)CC1(C(=O)OCc2ccc(O[C@@H]3O[C@H](CO)[C@@H](O)[C@H](O)[C@H]3O)cc2)CC(=O)OC(C(=O)O)CC(=O)OCC2OC(O1)C(OC(=O)/C=C/c1ccc(O)cc1)C(O)C2O (some centres not stated)
inactive: max response (CRL-7250) 2.72% | outcome (HEK293) | max response (HaCat) -1.08% | max response (KB-3-1) 8.15% | outcome (NIH3T3 [1]) | outcome (HEK293T) inactive [at 9.27 µM] | outcome (NIH3T3 [2]) inactive [at 9.27 µM] | activity change, negative = cytotoxicity (C33A) -0.106% [at 11.6 µM]

C=Cc1cc(O)cc2nc(-c3ccc(O)c(F)c3)oc12
inactive: max response (CRL-7250) -4.59% | outcome (HEK293) | max response (HaCat) -8.75% | outcome (KB-3-1) | outcome (NIH3T3 [1]) | Potency (HEK293T) | outcome (NIH3T3 [2]) | Potency (C33A)

COC(=O)[C@H](OC(C)=O)[C@H]1C(C)(C)C(=O)[C@H]2CC3=C4CC(=O)O[C@@H](c5ccoc5)[C@]4(C)CCC3[C@@]1(C)C2=O (some centres not stated)
inactive: max response (CRL-7250) -5.81% | outcome (HEK293) | max response (HaCat) -1.64% | outcome (KB-3-1) | outcome (NIH3T3 [1]) | Potency (HEK293T) | outcome (NIH3T3 [2]) inactive [at 17.4 µM] | Potency (C33A)

CC(C)=CCC[C@](C)(O[C@@H]1O[C@H](CO[C@@H]2OC[C@@H](O)[C@H](O)[C@H]2O)[C@@H](O)[C@H](O)[C@H]1O)[C@H]1CC[C@]2(C)[C@@H]1[C@H](O)C[C@@H]1[C@@]3(C)CC[C@H](O[C@@H]4O[C@H](CO)[C@@H](O)[C@H](O)[C@H]4O[C@@H]4O[C@H](CO)[C@@H](O)[C@H](O)[C@H]4O)C(C)(C)[C@@H]3CC[C@]12C
inactive: outcome (CRL-7250) | outcome (HEK293) | max response (HaCat) -10.6% | outcome (KB-3-1) | outcome (NIH3T3 [1]) | Potency (HEK293T) | outcome (NIH3T3 [2]) inactive [at 17.4 µM] | Potency (C33A)

C=CC(C)(C)C1(CC2NC(=O)C3CCCN3C2=O)C(=O)Nc2cc3c(cc21)C=CC(C)(C)O3 (configuration not stated)
inactive: max response (CRL-7250) -5.49% | outcome (HEK293) | max response (HaCat) -0.592% | max response (KB-3-1) 2.09% | outcome (NIH3T3 [1]) | Potency (HEK293T) | outcome (NIH3T3 [2]) inactive [at 17.4 µM] | Potency (C33A)

COc1cc(/C=C/C(=O)O[C@H]2[C@H](O)[C@@H](CO)O[C@@]2(CO)O[C@H]2O[C@H](COC(=O)c3ccc(O)cc3)[C@@H](O)[C@H](O)[C@H]2O)cc(OC)c1OC
inactive: outcome (CRL-7250) | outcome (HEK293) | max response (HaCat) 4.76% | max response (KB-3-1) 3.54% | outcome (NIH3T3 [1]) | Potency (HEK293T) | outcome (NIH3T3 [2]) inactive [at 17.4 µM] | Potency (C33A)

O=C1NCc2nc3ccccc3c(=O)n2C1Cc1c[nH]c2ccccc12 (configuration not stated)
inactive: max response (CRL-7250) -3.24% | outcome (HEK293) | max response (HaCat) 1.57% | max response (KB-3-1) 3.31% | outcome (NIH3T3 [1]) | Potency (HEK293T) | outcome (NIH3T3 [2]) | Potency (C33A)

COc1cc(/C=C/C(=O)OC2CC3CCC2(C)C3(C)C)ccc1O (configuration not stated)
inactive: outcome (CRL-7250) | outcome (HEK293) | max response (HaCat) -0.121% | max response (KB-3-1) 9.6% | outcome (NIH3T3 [1]) | Potency (HEK293T) | outcome (NIH3T3 [2]) | Potency (C33A)

CC(C)C(=O)c1cn(CC(=O)COc2ccc(Oc3ccccc3)cc2)c2ccc(C(=O)O)cc12
inactive: max response (CRL-7250) 3.02% | outcome (HEK293) | max response (HaCat) -4.02% | max response (KB-3-1) -0.497% | max response (NIH3T3 [1]) -1.24% | Potency (HEK293T) | Potency (C33A)

CC(/C=C/[C@]1(O)[C@@]2(C)CO[C@@]1(C)C[C@@H](O)C2)=C\C(=O)O[C@@H]1O[C@H](CO)[C@@H](O)[C@H](O)[C@H]1O
inactive: outcome (CRL-7250) | outcome (HEK293) | max response (HaCat) -14.2% | outcome (KB-3-1) | outcome (NIH3T3 [1]) | Potency (HEK293T) | Potency (C33A)

CC1(CO)CC[C@]2(C(=O)O[C@@H]3O[C@H](CO)[C@@H](O)[C@H](O)[C@H]3O)CC[C@]3(C)C(=CCC4[C@@]5(C)C[C@H](O)[C@H](O[C@@H]6OC[C@@H](O)[C@H](O)[C@H]6O)[C@@](C)(CO)C5CC[C@]43C)C2C1 (some centres not stated)
inactive: outcome (CRL-7250) | outcome (HEK293) | max response (HaCat) -24.8% | outcome (KB-3-1) | max response (NIH3T3 [1]) 2.22% | outcome (HEK293T) inactive [at 9.27 µM] | activity change, negative = cytotoxicity (C33A) 5.37% [at 11.6 µM]

CCC[C@@H]1C[C@@H](C(=O)N[C@H](C(C)Cl)[C@H]2O[C@H](SC)[C@H](O)[C@@H](O)[C@H]2O)N(C)C1 (some centres not stated)
inactive: max response (CRL-7250) -2.55% | outcome (HEK293) | max response (HaCat) 1.16% | max response (KB-3-1) 7.07% | max response (NIH3T3 [1]) 3.25% | Potency (HEK293T) | Potency (C33A)

COC(=O)C1=CO[C@@H](O[C@@H]2O[C@H](CO[C@@H]3O[C@H](COC(=O)/C=C/c4ccc(O)cc4)[C@@H](O)[C@H](O)[C@H]3O)[C@@H](O)[C@H](O)[C@H]2O)[C@@H]2C(CO)=CC[C@H]12
inactive: max response (CRL-7250) 4.68% | outcome (HEK293) | max response (HaCat) 0.423% | max response (KB-3-1) 6.83% | max response (NIH3T3 [1]) 0.0703% | Potency (HEK293T) | Potency (C33A)
